{"source": "PubChem BioAssay (NCI)", "note": "This is part of a sample that, as a whole, favours compounds with a hit. Of some 83,000 tested, about 20% had one in any assay.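 How to read the values: 0–100, growth inhibition (40 = 60% inhibited); 0, no net growth; -100 to 0, cell death (-40 = 40% of starting cells died; -100 = all dead).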 The source made the active and inactive calls. Rule for the calls: active = growth percent below 10; inactive = the rest."}
{"tested_on": "NCI-H23 lung", "experiment": "NCI-60 one-dose screen, 48 h (100 = growth as untreated, 0 = no growth, -100 = all killed)", "details": "10 µM unless noted"}
{"smiles": "C/C(CCC(=O)O)=N/Nc1ccc([N+](=O)[O-])cc1", "growth": "87.8% (inactive)"}
{"smiles": "Nc1nc2c(c3ncncc13)C(c1cccc(C(F)(F)F)c1)Cc1ncncc1-2", "note": "(stereo not given)", "growth": "18.4% (inactive)"}
{"smiles": "COc1ccc(-c2nc(SCC(C)C)nc(Nc3ccc([N+](=O)[O-])cc3)c2C#N)cc1", "growth": "98.5% (inactive)"}
{"smiles": "Cn1c2c(cc(S(=O)(=O)c3ccccc3)c1=O)CCc1c-2cnn1-c1ccc(Cl)cc1", "growth": "69.7% (inactive)"}
{"smiles": "Nc1nc2c(c3cnccc13)C(c1cccc(Cl)c1)Cc1cnccc1-2", "note": "(stereo not given)", "growth": "0.544% (active)"}
{"smiles": "CCCCCSc1ccc2nc(NC(=O)OCCC)sc2c1", "growth": "25.5% (inactive)"}
{"smiles": "CCCCCSc1ccc2nc(NC(=O)OCC)sc2c1", "growth": "18.5% (inactive)"}
{"smiles": "Cc1c(Cc2ccccc2)c(=O)oc2c(C)c(OCc3n[nH]c(=S)o3)ccc12", "growth": "57.7% (inactive)"}
{"smiles": "CCOC(=O)c1c(C)oc2ncnc(Nc3ccc(C(=O)NCCc4ccccc4)cc3)c12", "growth": "81.8% (inactive)"}
{"smiles": "COc1cc(/C=C/C(=O)c2ccc(F)cc2)ccc1OCCCCOc1cc2c(cc1OC)C(=O)N1CCCC1C=N2", "note": "(stereo not given)", "growth": "-33.9% (active)"}
{"smiles": "C=C(C)[C@@H]1CC[C@]2(COC(=O)c3ccccc3C(=O)O)CC[C@]3(C)[C@H](CC[C@@H]4[C@@]5(C)CCCNC(C)(C)[C@@H]5CC[C@]43C)[C@@H]12", "growth": "80.7% (inactive)"}
{"smiles": "O=C(CCCC(=O)Nc1ccc(Cn2nnc3cc(Cl)c(Cl)cc32)cc1)Nc1ccc(CN2N=NC3C=C(Cl)C(Cl)=CC32)cc1", "note": "(stereo not given)", "growth": "62.2% (inactive)"}
{"smiles": "CCS(=O)(=O)OCCO[C@H]1Cc2cc3ccc(=O)oc3cc2OC1(C)C", "growth": "105% (inactive)"}
{"smiles": "O=C1Nc2ccccc2/C1=C/c1cn(CC(O)Cn2cc(/C=C3\\C(=O)Nc4ccccc43)c3ccccc32)c2ccccc12", "note": "(stereo not given)", "growth": "-67.3% (active)"}
{"smiles": "COC(=O)Nc1nc2ccc(C(=O)c3ccccc3N(C)C3COC3)cc2[nH]1", "growth": "54.4% (inactive)"}
{"smiles": "COC(=O)/C=C/c1cc(O)c2oc(-c3ccc(O)c(O)c3)c(C(=O)OC)c2c1", "growth": "30.4% (inactive)"}
{"smiles": "CC(C)OC(=O)[C@H](C)N[P@@](=O)(OC[C@@]1(C)O[C@@H](n2cc(F)c(N)nc2=O)C[C@@H]1O[P@](=O)(N[C@@H](C)C(=O)OC(C)C)Oc1ccccc1)Oc1ccccc1", "growth": "94.4% (inactive)"}
{"smiles": "COc1cc2ncnc(Nc3ccc4c(cnn4C(=O)Nc4ccccc4)c3)c2cc1OC", "growth": "100% (inactive)"}
{"smiles": "Cc1nnc(/N=C2\\NC(=O)/C(=C/C=C/c3ccccc3)S2)s1", "growth": "55.2% (inactive)"}
{"smiles": "COC(c1ccccc1)C(Br)C(=O)c1ccccc1", "note": "(stereo not given)", "growth": "109% (inactive)"}
{"smiles": "O=C1c2ccccc2CCc2ccccc21", "growth": "100% (inactive)"}
{"smiles": "COc1cc2ncnc(-n3ncc4cc(NC(=O)Nc5ccccc5)ccc43)c2cc1OC", "growth": "3.14% (active)"}
{"smiles": "COc1cc(-c2cc3cnccc3c3nc(N)c4ccncc4c23)cc(OC)c1OC", "growth": "64.3% (inactive)"}
{"smiles": "COc1cc(OC)c(NC(=O)n2ncc3cc(Nc4ncnc5ccccc45)ccc32)cc1Cl", "growth": "97.5% (inactive)"}
{"smiles": "COc1cc(OC)cc(-c2ccc(-c3ccc(C(=N)N)cc3)s2)c1", "growth": "-77.5% (active)"}
{"smiles": "CC1(C)NCCC[C@]2(C)[C@H]3CC=C4[C@@H]5C[C@](C)(COC(=O)c6ccccc6C(=O)O)CC[C@]5(C)CC[C@@]4(C)[C@]3(C)CC[C@@H]12", "growth": "66.9% (inactive)"}
{"smiles": "Nc1ncn([C@@H]2O[C@H](CO)[C@@H](O)C2(F)F)c(=O)n1", "growth": "30.6% (inactive)"}
{"smiles": "CCOC(=O)c1cc(C(=O)c2ccc(Br)cc2)n2cc(C)cc(C)c12", "growth": "95.2% (inactive)"}
{"smiles": "Nc1nc2c(c3cnccc13)C(c1cccc(Br)c1)Cc1cnccc1-2", "note": "(stereo not given)", "growth": "-0.611% (active)"}
{"smiles": "O=C1/C(=C\\c2cn(-c3nc(N4CCOCC4)nc(N4CCOCC4)n3)c3ccccc23)c2ccccc2N1c1c(Cl)cccc1Cl", "growth": "79.7% (inactive)"}
{"smiles": "COc1cc2ncnc(-n3ncc4cc(NC(=O)Nc5ccc(Cl)c(C)c5)ccc43)c2cc1OC", "growth": "95.5% (inactive)"}
{"smiles": "CC1=C[C@@H]2c3c(c(O)c(O)c4oc5cc(O)cc(O)c5c(=O)c34)[C@@H](c3cc(O)c(O)c4oc5cc(O)cc(O)c5c(=O)c34)[C@@H]2C(C)(C)C1", "growth": "-20.3% (active)"}
{"smiles": "N=C(N)c1ccc(-c2ccc(-c3cc(Cl)cc(Cl)c3)s2)cc1", "growth": "-77.4% (active)"}
{"smiles": "COc1cc2ncnc(-n3ncc4cc(NC(=O)Nc5ccc(Cl)c(Cl)c5)ccc43)c2cc1OC", "growth": "-54% (active)"}
{"smiles": "COC1=CC(c2ccc[nH]2)=N/C1=C\\c1[nH]c(C)c(C(=O)CCCCC(=O)NC(C)(C)C)c1C", "growth": "40.6% (inactive)"}
{"smiles": "CC1=NN(c2cccc(Cl)c2)C(=O)/C1=C\\c1cn(-c2nc(N3CCOCC3)nc(N3CCOCC3)n2)c2ccccc12", "growth": "100% (inactive)"}
{"smiles": "O=C(Nc1ccccc1)Nc1ccc(Nc2ncnc3sc4c(c23)CCCC4)cc1", "growth": "100% (inactive)"}
{"smiles": "O=c1c(N=Nc2nccs2)c(-c2ccccc2)[nH]n1-c1nc(-c2ccccc2)cs1", "growth": "36.3% (inactive)"}
{"smiles": "CCOP1(=O)CC(C)=C(Cl)C(P(=O)(O)O)C1", "note": "(stereo not given)", "growth": "93.3% (inactive)"}
{"smiles": "Cc1ccc(OCCn2ccc(=O)n(CCOc3ccc(Cl)cc3C(=O)c3cc(C)cc(C)c3)c2=O)cc1", "growth": "54.4% (inactive)"}
